# Assay results taken from PubChem BioAssay (Tox21).
# Records with an inconclusive call do not appear. Entries that show only a call come without a potency. Activity calls are given as the source filed them. Calls come from the whole dose curve; as a rule, active = well fitted cell-killing curve with a large enough effect in the repeat runs; inconclusive = weak or mixed curves, or effect the other way; inactive = flat fitted curve, though single readings scatter.
# Assay: cAMP Responsive Elements (CRE) small molecule antagonists, cell-based qHTS assay: qHTS cell viability counter screen (AID 2060913); note: nearly all actives have a fitted effect of over 40% in size; note: potency is the fitted concentration of half-maximal effect
# Conditions: CRE-bla HEK293T viability, CellTiter-Glo luminescence, 5 h; series mostly up to 92.4 µM
# How it was run: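 Steps: cells plated and held 18 hrs at 37 C/5% CO2; compounds and NKH477 (0.25 uM final) added; 3 hrs incubation; reporter substrate read; CellTiter-Glo added to measure cytotoxicity by luminescence.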
row,Structure (SMILES),Potency
1,C=CCCl,inactive
2,CC[C@H](C)[C@H]1O[C@]2(C=C[C@@H]1C)C[C@@H]1C[C@@H](C/C=C(\C)[C@@H](O[C@H]3C[C@H](OC)[C@@H](O[C@H]4C[C@H](OC)[C@@H](NC)[C@H](C)O4)[C@H](C)O3)[C@@H](C)/C=C/C=C3\CO[C@@H]4[C@H](O)C(C)=C[C@@H](C(=O)O1)[C@]34O)O2,15.4 µM (active)
3,Cc1ccc([N+](=O)[O-])cc1C,inactive
4,Oc1c(Cl)cccc1Cl,inactive
5,CC(O)CN1CCN(CC(=O)[O-])CCN(CC(=O)[O-])CCN(CC(=O)[O-])CC1.[Gd+3] (stereo not given),inactive
6,CN1CC[C@]23c4c5ccc(O)c4O[C@H]2[C@@H](O)CC[C@H]3[C@H]1C5,inactive
7,O=C(O)C(F)(F)C(F)(F)C(F)(F)C(F)(F)C(F)(F)C(F)(F)F,inactive
8,CCCCCCCCSC(=O)Oc1cc(Cl)nnc1-c1ccccc1,inactive
9,ClCOCCl,inactive
10,O=C(Nc1ccccc1)Nc1cnns1,inactive
11,CNC(=O)Oc1cccc(N=CN(C)C)c1,inactive
12,C[C@]12CCC(=O)C(O)=C1CC[C@@H]1[C@@H]2CC[C@]2(C)C(=O)CC[C@@H]12,inactive
13,CN(C)C(=O)Nc1cccc(C(F)(F)F)c1,inactive
14,O=c1oc2ccccc2c(O)c1C1CCCc2ccccc21 (stereo not given),inactive
15,C=C(Cl)Cl,inactive
16,CCBr,inactive
17,C[C@]1(O)CC[C@H]2[C@@H]3CCC4=CC(=O)CC[C@]4(C)[C@@]3(F)[C@@H](O)C[C@@]21C,inactive
18,CC1(C)C(C(=O)OC(C#N)c2cccc(Oc3ccccc3)c2)C1(C)C (stereo not given),inactive

# Assay: cAMP Responsive Elements (CRE) small molecule agonists, cell-based qHTS assay: qHTS cell viability counter screen (AID 2060914);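 note: viability read after 3 h of compound exposure; nearly all actives have a fitted effect of over 50% in size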
# Conditions: CRE-bla HEK293T viability, CellTiter-Glo luminescence, 5 h; series mostly up to 92.4 µM
# How it was run: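 Cytotoxicity counter screen multiplexed with the CRE-bla reporter assay in HEK 293T cells: 3 h compound exposure at 37 °C, followed by CellTiter-Glo luminescence measured in the same wells.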
row,Structure (SMILES),Potency
1,CC(C)(O)C#N,inactive
2,CCc1cccc(CC)c1N(COC)C(=O)CCl,inactive
3,O=C(O)c1cccc(Cl)c1,inactive
4,C=CCCl,inactive
5,Cc1ccc([N+](=O)[O-])cc1C,inactive
6,CC(O)CN1CCN(CC(=O)[O-])CCN(CC(=O)[O-])CCN(CC(=O)[O-])CC1.[Gd+3] (stereo not given),inactive
7,C[C@]1(O)CC[C@H]2[C@@H]3CCC4=CC(=O)CC[C@]4(C)[C@@]3(F)[C@@H](O)C[C@@]21C,inactive
